A short description of this experiment: sensitizers of A549 cells to miR-34 induction, primary screen, imaging, A549 dox-inducible miR-34, nuclei and caspase counts (AID 1347080). Also: test concentration not given here. As to conditions: A549 miR-34 inducible, Hoechst nuclei count, 48 h.
The mark [1] stands for this setting: stronger effect = lower value, cell number ratio, induced over uninduced.
Where [2] appears, read: measured here: relative caspase fold change +Dox/-Dox.
The mark [3] stands for this setting: measured here: total cells with miR-34 induction, stronger effect = lower value.
Where [4] appears, read: measured here: total cells without miR-34 induction.

The source made the active and inactive calls.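 The calls were made as follows: active = compounds whose cell count with miR-34 switched on is under 0.7 times the count with it off; inactive = the rest.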

Regarding `CCCCCC/C=C\CCCCCCCC(=O)OCC`, the fold change reads like this: under setting [1], 0.904 (inactive); under setting [2], 1.03. The cell count under setting [3] is 5560 and the cell count under setting [4] turned out to be 6150.
The like results for `CC(C)=CCC/C(C)=C/CC/C(C)=C/CSc1ccccc1C(N)=O` were, in that order, 0.994 (inactive), 0.741, 5740 and 5780.
Taken in the same sequence, the figures for `CCCCC[C@H](O)/C=C/[C@H]1C(=O)C[C@H](O)[C@@H]1CCCCCCCO` were 1.14 (inactive), 1.46, 5820 and 5120.
With `CCCCCCCCCCCCC(=O)N[C@H]1CCOC1=O`, the fold change is 0.915 (inactive) under setting [1] and 1.35 under setting [2]. In addition, the cell count runs as follows: under setting [3], 5190; under setting [4], 5670.
Taken in the same sequence, the figures for `O=Cc1cccc2[nH]ccc12` were 1.14 (inactive), 0.821, 6070 and 5350.
Taken in the same sequence, the figures for `O=P(O)(O)O[C@@H]1[C@H](O)[C@H](O)[C@@H](OP(=O)(O)O)[C@H](OP(=O)(O)O)[C@H]1O` were 0.931 (inactive), 0.377, 5940 and 6380.
Taken in the same sequence, the figures for `COC(=O)[C@H](Cc1ccccc1)NC(=O)/C=C/c1ccc(O)cc1` were 1 (inactive), 0.674, 6500 and 6490.
As for `COc1ccc(-c2nc3cc(F)ccc3s2)cc1OC`, the fold change under setting [1] was 0.915 (inactive) and the fold change under setting [2] was 0.244. Besides, the cell count runs as follows: under setting [3], 4920; under setting [4], 5370.
Consider `CCCCCCCC/C=C\CCCCCCCCCCCC(=O)O`, for which the fold change by setting is: under setting [1], 1.01 (inactive); under setting [2], 0.826. Further, the cell count by setting is: under setting [3], 6030; under setting [4], 5990.
Taken in the same sequence, the figures for `O=C(Cc1ccccc1Nc1c(Cl)cccc1Cl)Oc1ccc(-c2cc(=S)ss2)cc1` were 0.933 (inactive), 1.55, 6130 and 6570.
Taken in the same sequence, the figures for `CCCCCC(=O)/C=C/[C@@H]1[C@H](C/C=C\CCCC(=O)O)[C@H](O)C[C@H]1O` were 0.99 (inactive), 3.22, 5630 and 5690.
Taken in the same sequence, the figures for `CC#CCC(C)[C@@H](O)/C=C/[C@@H]1[C@H]2C/C(=C/CCCC(=O)O)C[C@H]2C[C@H]1O` (some centres not stated) were 0.965 (inactive), 2.36, 5460 and 5660.
Regarding `CCCCCCCC/C=C\CCCCCCCC(=O)NCC(=O)O`, the fold change runs as follows: under setting [1], 1.05 (inactive); under setting [2], 0.739. For the same compound, the cell count runs as follows: under setting [3], 6150; under setting [4], 5840.
Taken in the same sequence, the figures for `O=C(OCc1ccccc1)[C@H](O)c1ccccc1` were 1.04 (inactive), 0.545, 5580 and 5350.
Consider `CCCCCCCC/C=C\CCCCCCCCCCCCCC(=O)NCCS(=O)(=O)O`, for which the fold change reads like this: under setting [1], 0.871 (inactive); under setting [2], 0.338. Moreover, the cell count runs as follows: under setting [3], 5170; under setting [4], 5940.
As to `CCCCC[C@](C)(O)/C=C/[C@@H]1[C@@H](C/C=C\CCCC(=O)OC)[C@@H](O)C[C@H]1O`, the fold change is 0.977 (inactive) under setting [1] and 1.61 under setting [2]. Further, the cell count runs as follows: under setting [3], 6340; under setting [4], 6490.
With `CCCCC[C@H](O)/C=C/[C@@H]1[C@H]2C/C=C\CCCC(=O)O[C@H]2C[C@H]1O`, the fold change is, setting by setting: under setting [1], 0.977 (inactive); under setting [2], 1.29. For the same compound, the cell count is, setting by setting: under setting [3], 5860; under setting [4], 5990.
The like results for `CC(C)OC(=O)CCC/C=C\C[C@@H]1[C@@H](/C=C/C(=O)COc2cccc(C(F)(F)F)c2)[C@H](O)C[C@@H]1O` were, in that order, 0.979 (inactive), 1.05, 6150 and 6280.
In the case of `CCCCCCCCCCCCCCCCOC[C@H](COP(=O)([O-])OCC[N+](C)(C)C)OC(=O)CCCCCCCC(=O)O`, the fold change runs as follows: under setting [1], 0.862 (inactive); under setting [2], 0.772. Also, the cell count amounted to 4600 under setting [3] and 5340 under setting [4].
Taken in the same sequence, the figures for `O=C(O)CCCCCCC1C(=O)N(Cc2ccccc2)C(=O)N1NCC(O)C1CCCCC1` (configuration not stated) were 0.813 (inactive), 2.25, 5360 and 6590.
With `O=C(O)CCCCCCCCCCCNC(=O)NC12CC3CC(CC(C3)C1)C2`, the fold change is, setting by setting: under setting [1], 0.971 (inactive); under setting [2], 0.546. Moreover, the cell count by setting is: under setting [3], 5310; under setting [4], 5470.
Taken in the same sequence, the figures for `CCCCC[C@](C)(O)/C=C/[C@H]1[C@H](O)CC(=O)[C@@H]1C/C=C\CCCC(=O)O` were 0.915 (inactive), 1.22, 5410 and 5910.
Taken in the same sequence, the figures for `CC/C=C\C/C=C\C/C=C\CCCCCCCC(=O)N[C@@H](Cc1ccc(O)cc1)C(=O)O` were 0.852 (inactive), 2.46, 5060 and 5940.
For the compound `CCCCCCCCCCCCCC(=O)O`, the fold change by setting is: under setting [1], 1.04 (inactive); under setting [2], 1.03. Besides, the cell count runs as follows: under setting [3], 6710; under setting [4], 6460.
The like results for `CCCCC[C@H](O)/C=C/[C@H]1[C@H](O)CC(=O)[C@@H]1C/C=C\CCCC(=O)Oc1ccc(NC(C)=O)cc1` were, in that order, 0.993 (inactive), 0.876, 6020 and 6060.
Taken in the same sequence, the figures for `COc1ccc(/C=C/c2cc(Cl)cc(Cl)c2)cc1` were 1.04 (inactive), 0.753, 5410 and 5220.
The like results for `CCCCC[C@H](O)/C=C/[C@H]1CC[C@@H](O)[C@@H]1C/C=C\CCCC(=O)O` were, in that order, 0.973 (inactive), 1.34, 5950 and 6110.
In the case of `CCCC1([C@@H](O)C/C=C/[C@H]2C(O)CC(=O)[C@@H]2CCCCCCC(=O)OC)CCC1` (some centres not stated), the fold change is, setting by setting: under setting [1], 1.02 (inactive); under setting [2], 1.54. Moreover, the cell count by setting is: under setting [3], 6030; under setting [4], 5910.
Taken in the same sequence, the figures for `CCCCCCCCCCCCCCCCOC[C@H](COP(=O)([O-])OCC[N+](C)(C)C)OCC` were 0.91 (inactive), 1.05, 5080 and 5580.
Take `CCCCC/C=C\C/C=C\CC/C=C\CCCC(=O)OCC`: the fold change under setting [1] is 1.04 (inactive) and the fold change under setting [2] turned out to be 1.09. The cell count runs as follows: under setting [3], 5570; under setting [4], 5390.
For `CCCCC/C=C\C/C=C\CCCCCCCC(=O)OCC(COC(=O)CCCCCCCCCCCCCCC)OC(=O)CCCCCCC/C=C\CCCCCCCC` (configuration not stated), the fold change under setting [1] was 1.03 (inactive) and the fold change under setting [2] is 0.903. Besides, the cell count runs as follows: under setting [3], 5950; under setting [4], 5790.
`COc1ccc(/C=C/c2cc(O)cc(O)c2)cc1O`: the fold change was 0.915 (inactive) under setting [1] and 0.703 under setting [2]. The cell count came out at 5710 under setting [3] and 6250 under setting [4].
The like results for `CCCCC/C=C\C/C=C\C/C=C\C/C=C\CCCC(=O)SCC(O)CO` (configuration not stated) were, in that order, 0.986 (inactive), 0.486, 5460 and 5540.

(Values after PubChem BioAssay.)
